Data from PubChem BioAssay (NCATS).
Inconclusive results are not listed. Entries that show only a call come without a potency. Activity calls are given as the source filed them. Calls follow the shape of the dose curve; as a rule, active = well fitted curve in the direction sought with a large enough effect; inconclusive = small, poorly fitted or top-dose-only effect, or another doubt; inactive = no such curve, though single readings can be large; an effect the other way counts as inactive or inconclusive.

target: Phospholipid hydroperoxide glutathione peroxidase GPX4 (Homo sapiens) (UniProt P36969); assay: Primary qHTS Assay for Inhibitors of Recombinant Selenoprotein Glutathione Peroxidase 4 (GPX4) (AID 1845192); conditions: recombinant GPX4, GR-coupled NADPH fluorescence, 15 min; series mostly up to 50 µM; also: nearly all actives have a fitted effect of over 65% in size; also: potency is read from the fitted curve at half-maximal effect
In short: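 Steps: GPX4 plus compound, 30 min RT; add GR/GSH/NADPH master mix; start with cumene hydroperoxide; read 340/450 nm fluorescence at 0 and 15 min. Finals were 200 nM GPX4, 1 mM GSH, 0.5 mM CHP, 0.5 mM NADPH, 100 nM GR.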

Sequence of Phospholipid hydroperoxide glutathione peroxidase GPX4 (Homo sapiens) (P36969 whole entry, looked up): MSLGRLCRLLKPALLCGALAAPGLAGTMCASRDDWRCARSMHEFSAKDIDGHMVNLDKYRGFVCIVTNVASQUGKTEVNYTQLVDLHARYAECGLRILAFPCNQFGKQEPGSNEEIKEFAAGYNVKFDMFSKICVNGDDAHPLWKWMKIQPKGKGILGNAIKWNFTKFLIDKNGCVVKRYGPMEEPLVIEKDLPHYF

Compound	Potency
Nc1nc2c(ncn2[C@@H]2O[C@H](CO)[C@@H](O)[C@@H]2O)c(=O)[nH]1	inactive
CN(CCCOc1ccc(Cc2ccccc2)cc1)CCC(=O)O	inactive
Cc1onc(-c2c(F)cccc2Cl)c1C(=O)N[C@@H]1C(=O)N2[C@@H]1SC(C)(C)[C@@H]2C(=O)O	inactive
OCC1O[C@H](O)C(Cl)C(O)C1O (stereo not given in full)	inactive
O=C(Nc1ccccc1)c1cc([N+](=O)[O-])ccc1Cl	inactive
CCCCN(CC)c1nc(C)nc2c1c(C)cn2-c1c(C)cc(C)cc1C	inactive
CCCCCCCCc1ccc(-c2ccc(C(=O)O)cc2)cc1	inactive
O=C(CCCCCN1CCN(c2ccccc2-c2ccccc2)CC1)NC1CCCc2ccccc21 (stereo not given)	inactive
CN1CC(=O)N/C1=N/C(=O)Nc1cccc(Cl)c1	inactive
CCCCCCCCCCCCCCCC(=O)OC(CC(=O)O)C[N+](C)(C)C (stereo not given)	inactive
CN1CCc2ccccc2Cc2[nH]c3ccccc3c2CC1	inactive
Cn1ncc(S(=O)(=O)Cc2ccccc2)c(Br)c1=O	inactive
COc1cc(OC)cc(-c2cc3cnc(N)nc3nc2NC(=O)NC(C)(C)C)c1	inactive
CC[C@@H](C)[C@H]1O[C@]2(CC[C@@H]1C)C[C@@H]1C[C@@H](C/C=C(\C)[C@@H](O[C@H]3C[C@H](OC)[C@@H](O[C@H]4C[C@H](OC)[C@@H](O)[C@H](C)O4)[C@H](C)O3)[C@@H](C)/C=C/C=C3\CO[C@@H]4[C@H](O)C(C)=C[C@@H](C(=O)O1)[C@]34O)O2	inactive
O=C(O)CC1CC(c2ccccc2)=NO1 (stereo not given)	inactive
CC(=O)O[C@H]1C[C@@]2(C)[C@@H](C[C@@H](O)[C@H]3[C@@]4(C)CC[C@@H](O)[C@@H](C)[C@@H]4CC[C@@]32C)/C1=C(\CCC=C(C)C)C(=O)O	inactive
Nc1nc(Cl)nc2c1ncn2[C@@H]1O[C@H](COP(=O)(O)OP(=O)(O)OP(=O)(O)O)[C@@H](O)[C@H]1O	inactive
COc1ccc(-c2cc(=O)c3c(O)c(OC)c(OC)cc3o2)cc1O	inactive

Compound	Potency
CN1CCc2cc(NC(=O)Nc3cccnc3)ccc21	inactive
O=C(O)c1cc(=O)c2c(Cl)cc(Cl)cc2[nH]1	inactive
O=Nc1ccc2oc(=O)ccc2c1	inactive
CN(C)CCn1nnnc1SCC1=C(C(=O)O)N2C(=O)[C@@H](NC(=O)Cc3csc(N)n3)[C@H]2SC1	12.6 µM (active)
Cc1cn([C@H]2CC(N=[N+]=[N-])[C@@H](CO)O2)c(=O)[nH]c1=O (stereo not given in full)	inactive
O=C1NC(O)=NC1(c1ccccc1)c1ccccc1	inactive
CN=c1nc(-c2ccccc2)n(-c2ccccc2)s1	inactive
CN(C)c1nc(N)c(C(=O)N=C(N)N)nc1Cl	inactive
CNc1ncnc2c1ncn2[C@@H]1O[C@H](CO)[C@@H](O)[C@H]1O	inactive
Oc1ccccc1O	inactive
CCNc1nc2c(ncn2[C@H]2C[C@H](O)[C@@H](CO)O2)c(=O)[nH]1	inactive
COc1ccc(/C=C/c2nc(NCCCN(C)C)c3ccccc3n2)cc1	inactive
O=C(/C=C/c1ccc(O)c(O)c1)OCCc1ccccc1	inactive
CC(C(=O)O)c1ccc(C(=O)c2cccs2)cc1 (stereo not given)	inactive
CN(C)C(N)=NCCC[C@H](N)C(=O)O	inactive
NC(CCCP(=O)(O)O)C(=O)O (stereo not given)	inactive
CC(C)(NS(=O)(=O)c1ccc(Oc2ccc(F)cc2)cc1)C(=O)NO	inactive
NS(=O)(=O)c1ccc(-n2nc(C(F)(F)F)cc2-c2ccc(Cl)cc2)cc1	inactive

target: Luciferin 4-monooxygenase (Photinus pyralis) (UniProt P08659); assay: Primary firefly luciferase (FLuc) qHTS assay for identification of artifact compounds. (AID 1845220); conditions: purified firefly luciferase, luminescence, 5 min; series mostly up to 54.1 µM; also: nearly all actives have a fitted effect of over 60% in size
In short: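 Titrated compounds were incubated 15 min at RT, protected from light, with luciferin and ATP at 10 uM; reaction started with 10 nM FLuc, luminescence imaged at 5 min, and concentration-response fitted by Hill equation.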

Compound	Potency
CN(CCCOc1ccc(Cc2ccccc2)cc1)CCC(=O)O	inactive
Cc1onc(-c2c(F)cccc2Cl)c1C(=O)N[C@@H]1C(=O)N2[C@@H]1SC(C)(C)[C@@H]2C(=O)O	inactive
CCCCN(CC)c1nc(C)nc2c1c(C)cn2-c1c(C)cc(C)cc1C	inactive
O=C(O)CC1CC(c2ccccc2)=NO1 (stereo not given)	inactive
CC(=O)O[C@H]1C[C@@]2(C)[C@@H](C[C@@H](O)[C@H]3[C@@]4(C)CC[C@@H](O)[C@@H](C)[C@@H]4CC[C@@]32C)/C1=C(\CCC=C(C)C)C(=O)O	inactive
CCNc1nc2c(ncn2[C@H]2C[C@H](O)[C@@H](CO)O2)c(=O)[nH]1	inactive
NS(=O)(=O)c1ccc(-n2nc(C(F)(F)F)cc2-c2ccc(Cl)cc2)cc1	inactive

tested on: not listed separately; assay: Primary fluorescence-based thiol-reactive (MSTI) qHTS assay for identification of artifact compounds. (AID 1845221); conditions: MSTI thiol-reactivity probe, 1 h; series mostly up to 53.8 µM;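 also: thiol-reactive compounds lower the probe fluorescence signal; nearly all actives have a fitted effect of over 65% in size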
In short: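 Reactivity toward the thiol probe MSTI (4 uM) is scored by fluorescence at Ex/Em 525/598 nm after 1 h at room temperature. Acetyl-MSTI and MSTI define the activity scale.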

Compound	outcome
CN(CCCOc1ccc(Cc2ccccc2)cc1)CCC(=O)O	inactive
Cc1onc(-c2c(F)cccc2Cl)c1C(=O)N[C@@H]1C(=O)N2[C@@H]1SC(C)(C)[C@@H]2C(=O)O	inactive
CCCCN(CC)c1nc(C)nc2c1c(C)cn2-c1c(C)cc(C)cc1C	inactive
O=C(O)CC1CC(c2ccccc2)=NO1 (stereo not given)	inactive
CC(=O)O[C@H]1C[C@@]2(C)[C@@H](C[C@@H](O)[C@H]3[C@@]4(C)CC[C@@H](O)[C@@H](C)[C@@H]4CC[C@@]32C)/C1=C(\CCC=C(C)C)C(=O)O	inactive
CCNc1nc2c(ncn2[C@H]2C[C@H](O)[C@@H](CO)O2)c(=O)[nH]1	inactive
NS(=O)(=O)c1ccc(-n2nc(C(F)(F)F)cc2-c2ccc(Cl)cc2)cc1	inactive
